Assay [1] deals with mouse Cholecystokinin, CCK1 Receptor (CCKA), Cckar (gene 12425) (UniProt O08786). Kind of assay: NVS_GPCR_mCCKAPeripheral: NovaScreen (NVS) G Protein-Coupled Receptor Assay for mouse Cholecystokinin, CCK1 Receptor (CCKA) (AID 2283285). In a few lines: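 Chemicals were first screened in duplicate at 25 uM, with those meeting threshold (e.g., 30% inhibition) retested in singleton concentration series to 50 uM maximum. Binding of radioligand to mouse pancreatic membranes was read after 2 h by filtration and scintillation counting.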

The test system of assay [2] is 5-hydroxytryptamine receptor 2C (pig). The assay is described as follows: NVS_GPCR_p5HT2C: NovaScreen (NVS) G Protein-Coupled Receptor Assay for pig Serotonin, 5-Hydroxytryptamine Receptor 2C (5HT2C) (AID 2283288). In outline:
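Radioligand displacement on membranes from pig choroid plexus, detected by filter scintillation counting after 1 h. Tested first at a single 25 uM in duplicate, then in concentration-response for actives; DMSO served as baseline.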

Assay [3] has as its target human Opioid Receptor Mu (Opiate Mu), OPRM1 (gene 4988) (UniProt P35372). The assay is described as follows: NVS_GPCR_hOpiate_mu: NovaScreen (NVS) G Protein-Coupled Receptor Assay for human Opioid Receptor Mu (Opiate Mu) (AID 2283290).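 Also: hits lower bound tracer signal versus DMSO meaning displacement of the ligand.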 In a few lines: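 Here, radioligand binding to CHO-extracted receptor was measured after 2.5 h using filter-based scintillation detection. Initial single-concentration screening used 25 uM in duplicate with plate controls; confirmed actives went to concentration-response testing.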

The target of assay [4] is human Neuropeptide Receptor Y1 (NPY1), NPY1R (gene 4886) (UniProt P25929). The assay is described as follows: NVS_GPCR_hNPY1: NovaScreen (NVS) G Protein-Coupled Receptor Assay for human Neuropeptide Receptor Y1 (NPY1) (AID 2283276). In outline:
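Displacement of specific radioligand from NPY1 receptor of SK-N-MC origin, read by filtration and scintillation after 1 h. Compounds first tested at 25 uM in duplicate, then actives in concentration series; signal loss relative to DMSO.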

Assay [5] addresses human Opioid Receptor Delta 1 (Opiate D1), OPRD1 (gene 4985) (UniProt P41143). Kind of assay: NVS_GPCR_hOpiate_D1: NovaScreen (NVS) G Protein-Coupled Receptor Assay for human Opioid Receptor Delta 1 (Opiate D1) (AID 2283280). In outline: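 Membrane preparations from CHO cells bearing the human receptor were incubated 1 h with test chemical, and bound radioligand was counted after filtration. Actives from 25 uM duplicate screening were retested in concentration-response.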

Assay [6] deals with rat Serotonin, 5-Hydroxytryptamine Receptor 1 (5HT1), Non-Selective Binding, Htr1a (gene 24473) (UniProt P19327). Kind of assay: NVS_GPCR_r5HT1_NonSelective: NovaScreen (NVS) G Protein-Coupled Receptor Assay for rat Serotonin, 5-Hydroxytryptamine Receptor 1 (5HT1), Non-Selective Binding (AID 2283286). In outline:
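Binding of a radioligand to rat cortex membranes is read by filtration and scintillation counting after 1 h. Compounds were screened at 25 uM in duplicate. Actives were then titrated to a top of 50 uM. DMSO is the baseline.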

The target of assay [7] is guinea pig Serotonin, 5-Hydroxytryptamine Receptor 4 (5HT4), HTR4 (gene 100135548) (UniProt O70528). Kind of assay: NVS_GPCR_g5HT4: NovaScreen (NVS) G Protein-Coupled Receptor Assay for guinea pig Serotonin, 5-Hydroxytryptamine Receptor 4 (5HT4) (AID 2283294). In a few lines: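 Compounds first screened in duplicate at 25 uM, actives followed up in concentration series. Binding measured as displacement of specific radioligand from guinea pig striatal membranes, 1 h, filter-based scintillation read-out versus DMSO baseline.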

In assay [8] the target is guinea pig Bradykinin Receptor B2 (BK2), BDKRB2 (gene 100135486) (UniProt O70526). The assay is described as follows: NVS_GPCR_gBK2: NovaScreen (NVS) G Protein-Coupled Receptor Assay for guinea pig Bradykinin Receptor B2 (BK2) (AID 2283292). In a few lines: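 Guinea pig ileum membrane preparation incubated 1 h with radioligand and test chemical; bound counts measured after filtration. Primary duplicate screening at 25 uM, then singleton concentration series with a 50 uM top dose; DMSO as baseline.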

Assay [9] concerns the target human Neurotensin Receptor (NTS), NTSR1 (gene 4923) (UniProt P30989). Kind of assay: NVS_GPCR_hNTS: NovaScreen (NVS) G Protein-Coupled Receptor Assay for human Neurotensin Receptor (NTS) (AID 2283279). In outline:
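Compounds competed with a radiolabelled ligand for binding to CHO-derived human neurotensin receptor; bound signal counted after filtration, 1 h. Screened first at a single concentration of 25 uM in duplicate, then concentration series to 50 uM maximum for actives.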

Assay [10] relates to rabbit Platelet Activating Factor Receptor (PAF), gene 100354046. The assay is described as follows: NVS_GPCR_rabPAF: NovaScreen (NVS) G Protein-Coupled Receptor Assay for rabbit Platelet Activating Factor Receptor (PAF) (AID 2283287). In a few lines: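 Rabbit platelet membrane preparation; radioligand displacement read by filter-based scintillation counting 1 h after dosing, loss of signal versus DMSO. Primary screen in duplicate at 25 uM, actives followed up in concentration series.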

The target of assay [11] is human Vasopressin 1A Receptor (V1A), AVPR1A (gene 552) (UniProt P37288). The assay is described as follows: NVS_GPCR_hV1A: NovaScreen (NVS) G Protein-Coupled Receptor Assay for human Vasopressin 1A Receptor (V1A) (AID 2283284). In outline: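 Single-concentration duplicate screen at 25 uM, with concentration-response follow-up (top 50 uM) for actives. The assay measured displacement of a radioligand from human platelet-derived receptor after 1.5 h, detected by filtration and scintillation counting.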

Assay [12] concerns the target Neuropeptide Y receptor type 2 (Homo sapiens) (UniProt P49146). Kind of assay: NVS_GPCR_hNPY2: NovaScreen (NVS) G Protein-Coupled Receptor Assay for human Neuropeptide Receptor Y2 (NPY2) (AID 2283277). In outline:
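Chemicals were first tested in duplicate at 25 uM, then actives in singleton concentration series to 50 uM. Tracer binding to SK-N-MC-derived protein measured cell-free after 1 h via filter scintillation; signal loss relative to DMSO.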

In assay [13] the target is human Muscarinic, M4 Receptor, CHRM4 (gene 1132) (UniProt P08173). Kind of assay: NVS_GPCR_hM4: NovaScreen (NVS) G Protein-Coupled Receptor Assay for human Muscarinic, M4 Receptor (AID 2283274). In a few lines: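 Filter-based scintillation counting of radioligand bound to CHO-expressed human M4 preparations after 1 h; loss of signal fitted versus DMSO. Initial duplicate testing at 25 uM, concentration-response follow-up for actives.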

Assay [14] relates to guinea pig Atrionatriuretic Peptide Receptor A (ANPA), gene 100135578. The assay is described as follows: NVS_GPCR_gANPA: NovaScreen (NVS) G Protein-Coupled Receptor Assay for guinea pig Atrionatriuretic Peptide Receptor A (ANPA) (AID 2283291). In a few lines:
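Displacement of specific radioligand from guinea pig cerebellum membranes was read by scintillation after 1 h. A duplicate single-point screen at 25 uM was followed by a concentration series up to 50 uM, analysed relative to DMSO.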

Assay [15] addresses human Neurokinin, NK2 Receptor, TACR2 (gene 6865) (UniProt P21452). Kind of assay: NVS_GPCR_hNK2: NovaScreen (NVS) G Protein-Coupled Receptor Assay for human Neurokinin, NK2 Receptor (AID 2283278).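 Also: actives reduce bound radioligand signal relative to DMSO baseline.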 In a few lines: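 Test chemicals displace a radioligand from receptor prepared from CHO cells in a cell-free format, read after 4 hours by scintillation counting on filters. Screening starts at 25 uM in duplicate, and active chemicals then go to concentration series.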

Assay [16] has as its target rat Adrenergic, Alpha 1, Non-selective Receptor (Adra1), Adra1a (gene 29412) (UniProt P43140). The assay is described as follows: NVS_GPCR_rAdra1_NonSelective: NovaScreen (NVS) G Protein-Coupled Receptor Assay for rat Adrenergic, Alpha 1, Non-selective Receptor (Adra1) (AID 2283289). In outline:
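Chemicals first screened in duplicate at 25 uM, then actives tested in concentration series up to 50 uM. Binding measured as displacement of radioligand from rat forebrain membrane receptors, 1 h, filtration with scintillation readout; DMSO baseline.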

For assay [17], the target named is Muscarinic acetylcholine receptor M2 (Homo sapiens) (UniProt P08172). Kind of assay: NVS_GPCR_hM2: NovaScreen (NVS) G Protein-Coupled Receptor Assay for human Muscarinic, M2 Receptor (AID 2283273). In outline: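 CHO-expressed human M2 receptor preparation, competitive displacement of a radioligand read by filter-based scintillation counting after 1 h. Single 25 uM duplicate screen, then concentration-response follow-up of actives; DMSO baseline.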

The values that follow come from PubChem BioAssay (EPA / NIEHS).

Values joined by “and” are separate entries in the source; they are usually repeats but may differ in a detail not shown here. Identical values can stand only once. Records with an inconclusive call do not appear. Some compounds were tested as several samples or in several runs, with calls that do not always agree. Active and inactive are the calls of the source. The calls were made as follows: active = hit-call score of the fitted dose curve at least 0.9, where 1 is the maximum; inconclusive = response in the unintended direction; inactive = score below 0.9.

Chain of human Opioid Receptor Delta 1 (Opiate D1), OPRD1 (gene 4985) (P41143 whole entry, looked up): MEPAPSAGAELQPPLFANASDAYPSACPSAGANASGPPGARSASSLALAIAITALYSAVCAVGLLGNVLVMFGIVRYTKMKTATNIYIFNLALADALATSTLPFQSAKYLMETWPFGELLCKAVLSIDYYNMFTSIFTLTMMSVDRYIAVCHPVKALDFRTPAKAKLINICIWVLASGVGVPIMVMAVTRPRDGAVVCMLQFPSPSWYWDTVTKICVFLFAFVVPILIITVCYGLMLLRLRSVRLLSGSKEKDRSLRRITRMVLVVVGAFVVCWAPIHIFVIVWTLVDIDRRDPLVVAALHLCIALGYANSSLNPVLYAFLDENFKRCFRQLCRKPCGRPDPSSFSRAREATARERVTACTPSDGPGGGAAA
Chain of mouse Cholecystokinin, CCK1 Receptor (CCKA), Cckar (gene 12425) (O08786 whole entry, looked up): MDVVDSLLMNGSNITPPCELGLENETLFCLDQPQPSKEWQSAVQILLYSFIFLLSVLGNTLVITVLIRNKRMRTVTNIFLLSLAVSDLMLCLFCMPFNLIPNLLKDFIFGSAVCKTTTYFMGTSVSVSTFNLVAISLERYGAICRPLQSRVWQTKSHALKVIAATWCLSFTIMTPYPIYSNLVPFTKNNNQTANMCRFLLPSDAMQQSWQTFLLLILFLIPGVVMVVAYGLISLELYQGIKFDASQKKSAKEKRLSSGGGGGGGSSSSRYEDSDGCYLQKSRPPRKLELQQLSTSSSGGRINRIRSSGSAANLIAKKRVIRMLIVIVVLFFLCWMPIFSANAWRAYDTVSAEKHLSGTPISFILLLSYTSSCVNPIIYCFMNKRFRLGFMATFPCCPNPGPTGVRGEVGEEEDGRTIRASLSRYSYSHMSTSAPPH
Chain of guinea pig Serotonin, 5-Hydroxytryptamine Receptor 4 (5HT4), HTR4 (gene 100135548) (O70528 whole entry, looked up): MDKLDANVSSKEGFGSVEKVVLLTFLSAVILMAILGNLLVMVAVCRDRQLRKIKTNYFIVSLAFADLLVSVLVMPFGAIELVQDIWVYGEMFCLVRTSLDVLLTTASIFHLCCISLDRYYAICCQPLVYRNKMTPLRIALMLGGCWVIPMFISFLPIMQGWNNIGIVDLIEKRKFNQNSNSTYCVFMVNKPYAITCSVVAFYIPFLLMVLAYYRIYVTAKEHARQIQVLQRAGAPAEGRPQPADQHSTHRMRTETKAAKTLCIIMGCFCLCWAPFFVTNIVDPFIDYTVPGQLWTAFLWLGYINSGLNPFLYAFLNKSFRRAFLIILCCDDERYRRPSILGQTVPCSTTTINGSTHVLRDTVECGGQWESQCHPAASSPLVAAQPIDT
Chain of Neuropeptide Y receptor type 2 (Homo sapiens) (P49146 whole entry, looked up): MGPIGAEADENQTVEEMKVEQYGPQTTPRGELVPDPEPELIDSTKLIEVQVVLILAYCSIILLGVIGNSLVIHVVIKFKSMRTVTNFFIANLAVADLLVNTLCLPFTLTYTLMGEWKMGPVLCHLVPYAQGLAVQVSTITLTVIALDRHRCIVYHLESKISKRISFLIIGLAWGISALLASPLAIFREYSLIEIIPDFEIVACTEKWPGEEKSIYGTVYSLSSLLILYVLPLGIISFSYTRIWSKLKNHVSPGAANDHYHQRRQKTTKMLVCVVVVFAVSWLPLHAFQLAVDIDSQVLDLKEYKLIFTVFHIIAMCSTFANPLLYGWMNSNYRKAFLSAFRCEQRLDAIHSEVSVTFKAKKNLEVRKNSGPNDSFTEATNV
Chain of rat Adrenergic, Alpha 1, Non-selective Receptor (Adra1), Adra1a (gene 29412) (P43140 whole entry, looked up): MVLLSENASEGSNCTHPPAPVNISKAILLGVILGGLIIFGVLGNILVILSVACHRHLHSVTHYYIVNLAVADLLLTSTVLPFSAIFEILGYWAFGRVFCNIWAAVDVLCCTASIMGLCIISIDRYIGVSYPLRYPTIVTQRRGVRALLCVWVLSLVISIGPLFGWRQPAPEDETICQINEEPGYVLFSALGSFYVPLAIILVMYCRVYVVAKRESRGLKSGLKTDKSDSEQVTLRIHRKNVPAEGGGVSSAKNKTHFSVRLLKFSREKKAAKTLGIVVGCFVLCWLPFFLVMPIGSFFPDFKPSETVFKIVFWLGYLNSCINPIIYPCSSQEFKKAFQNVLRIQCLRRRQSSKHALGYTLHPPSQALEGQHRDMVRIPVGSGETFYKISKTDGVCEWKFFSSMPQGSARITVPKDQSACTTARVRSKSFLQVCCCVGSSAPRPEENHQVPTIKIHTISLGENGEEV
Chain of human Opioid Receptor Mu (Opiate Mu), OPRM1 (gene 4988) (P35372 whole entry, looked up): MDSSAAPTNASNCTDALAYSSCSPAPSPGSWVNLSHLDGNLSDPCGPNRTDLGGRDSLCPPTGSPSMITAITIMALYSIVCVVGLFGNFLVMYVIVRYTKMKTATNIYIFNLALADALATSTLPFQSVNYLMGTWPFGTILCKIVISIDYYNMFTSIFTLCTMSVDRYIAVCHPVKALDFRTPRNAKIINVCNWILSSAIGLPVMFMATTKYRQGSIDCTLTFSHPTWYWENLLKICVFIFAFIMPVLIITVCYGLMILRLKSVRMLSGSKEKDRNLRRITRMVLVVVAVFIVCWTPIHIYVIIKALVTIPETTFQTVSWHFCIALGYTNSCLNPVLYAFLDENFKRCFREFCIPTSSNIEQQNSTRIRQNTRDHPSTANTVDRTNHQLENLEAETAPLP
Chain of human Neuropeptide Receptor Y1 (NPY1), NPY1R (gene 4886) (P25929 whole entry, looked up): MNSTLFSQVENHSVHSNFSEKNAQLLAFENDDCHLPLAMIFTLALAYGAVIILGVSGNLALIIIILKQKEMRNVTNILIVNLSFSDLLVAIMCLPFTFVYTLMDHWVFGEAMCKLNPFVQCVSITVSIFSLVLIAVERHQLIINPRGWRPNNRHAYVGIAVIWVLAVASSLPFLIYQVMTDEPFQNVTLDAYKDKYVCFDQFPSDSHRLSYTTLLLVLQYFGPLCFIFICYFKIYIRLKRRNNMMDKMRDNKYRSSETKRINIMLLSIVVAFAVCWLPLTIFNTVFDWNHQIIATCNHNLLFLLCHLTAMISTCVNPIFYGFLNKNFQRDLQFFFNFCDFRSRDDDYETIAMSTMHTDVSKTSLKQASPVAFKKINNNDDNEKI
Chain of rat Serotonin, 5-Hydroxytryptamine Receptor 1 (5HT1), Non-Selective Binding, Htr1a (gene 24473) (P19327 whole entry, looked up): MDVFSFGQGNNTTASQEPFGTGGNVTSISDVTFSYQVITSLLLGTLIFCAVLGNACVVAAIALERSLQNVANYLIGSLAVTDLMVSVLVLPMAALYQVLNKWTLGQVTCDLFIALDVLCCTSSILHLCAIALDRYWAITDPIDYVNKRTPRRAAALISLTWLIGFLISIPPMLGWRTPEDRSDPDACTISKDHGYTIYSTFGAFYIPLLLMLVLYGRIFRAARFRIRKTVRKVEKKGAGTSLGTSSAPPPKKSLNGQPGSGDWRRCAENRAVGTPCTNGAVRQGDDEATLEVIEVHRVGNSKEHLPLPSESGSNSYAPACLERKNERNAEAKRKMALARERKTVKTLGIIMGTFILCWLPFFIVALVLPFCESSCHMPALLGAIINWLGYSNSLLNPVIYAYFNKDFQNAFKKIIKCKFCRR
Chain of human Muscarinic, M4 Receptor, CHRM4 (gene 1132) (P08173 whole entry, looked up): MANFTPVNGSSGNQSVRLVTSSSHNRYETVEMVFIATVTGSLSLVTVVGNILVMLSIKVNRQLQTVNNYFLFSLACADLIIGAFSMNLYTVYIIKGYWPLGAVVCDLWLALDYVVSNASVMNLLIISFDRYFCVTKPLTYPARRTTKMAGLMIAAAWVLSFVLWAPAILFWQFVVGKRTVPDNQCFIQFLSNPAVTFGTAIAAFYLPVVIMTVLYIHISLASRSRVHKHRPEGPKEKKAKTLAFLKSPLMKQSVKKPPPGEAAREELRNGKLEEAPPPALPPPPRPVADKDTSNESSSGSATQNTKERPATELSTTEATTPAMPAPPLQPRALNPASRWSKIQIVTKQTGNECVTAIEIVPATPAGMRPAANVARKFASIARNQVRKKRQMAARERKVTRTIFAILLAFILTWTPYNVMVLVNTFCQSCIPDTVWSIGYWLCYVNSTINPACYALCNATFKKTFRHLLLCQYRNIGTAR
Chain of human Neurokinin, NK2 Receptor, TACR2 (gene 6865) (P21452 whole entry, looked up): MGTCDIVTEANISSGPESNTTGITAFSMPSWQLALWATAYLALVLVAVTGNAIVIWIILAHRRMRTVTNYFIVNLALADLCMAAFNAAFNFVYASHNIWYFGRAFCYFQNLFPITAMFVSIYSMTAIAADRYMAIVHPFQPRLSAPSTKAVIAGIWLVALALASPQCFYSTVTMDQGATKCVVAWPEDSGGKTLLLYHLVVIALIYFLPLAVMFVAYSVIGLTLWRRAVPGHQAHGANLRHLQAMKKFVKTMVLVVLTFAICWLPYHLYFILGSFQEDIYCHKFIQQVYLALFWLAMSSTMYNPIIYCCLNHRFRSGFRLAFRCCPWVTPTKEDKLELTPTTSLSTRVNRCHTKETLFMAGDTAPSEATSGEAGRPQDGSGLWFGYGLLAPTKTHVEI
Chain of Muscarinic acetylcholine receptor M2 (Homo sapiens) (P08172 whole entry, looked up): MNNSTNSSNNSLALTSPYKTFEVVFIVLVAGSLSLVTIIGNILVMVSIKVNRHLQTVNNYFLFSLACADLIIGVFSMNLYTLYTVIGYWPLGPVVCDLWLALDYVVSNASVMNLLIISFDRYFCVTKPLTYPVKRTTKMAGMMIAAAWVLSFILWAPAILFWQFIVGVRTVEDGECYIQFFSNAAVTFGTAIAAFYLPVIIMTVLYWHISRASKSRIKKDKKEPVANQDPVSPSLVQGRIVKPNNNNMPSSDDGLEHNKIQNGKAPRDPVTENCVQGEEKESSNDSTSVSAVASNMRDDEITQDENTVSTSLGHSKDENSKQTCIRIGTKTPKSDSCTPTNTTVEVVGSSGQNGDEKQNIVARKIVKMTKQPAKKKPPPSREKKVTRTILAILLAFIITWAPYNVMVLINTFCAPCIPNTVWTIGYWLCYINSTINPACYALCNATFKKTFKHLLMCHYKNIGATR

Broadly, the AC50 is the concentration at which the activity in the assay is half-maximal. As to `C=CCC1=C(C)C(OC(=O)C2C(C=C(C)C)C2(C)C)CC1=O` (configuration not stated), the AC50 in [1] is 25 µM (active) [middle of 4 runs]. In addition, the result in assay [2] and in [3] was inactive.
On to `CCCCNC(=O)OCC#CI`, for which the concentration at half-maximal activity (AC50) in assay [4] is 15.9 µM (active) and 14.4 µM (active); in assay [5] it was 13.3 µM (active); in [3], 9.57 µM (active) and 6.68 µM (active); in assay [7], 13.7 µM (active) and 25 µM (active). Further, the outcome in [5] and in [6] was inactive.
As for `N#CC(CCc1ccc(Cl)cc1)(Cn1cncn1)c1ccccc1` (configuration not stated), in assay [3], the call was inactive.
As to `O=C(O)c1nc(Cl)ccc1Cl`, the compound was classed as inactive in [8].
Take `COC(=O)C(C)Oc1ccc(Oc2ccc(Cl)cc2Cl)cc1` (configuration not stated): the compound was called inactive in assay [9] and in assay [10].
In the case of `CCOc1cc(Oc2ccc(C(F)(F)F)cc2Cl)ccc1[N+](=O)[O-]`, the compound was classed as inactive in assay [11].
In the case of `COc1nc(C)nc(NC(=O)NS(=O)(=O)c2ccccc2CCC(F)(F)F)n1`, the compound was classed as inactive in [12].
For `COC(=O)C=C(C)OP(=O)(OC)OC`, the compound was called inactive in assay [13] and in assay [14].
For `CCCCC(CC)COC(=O)c1ccccc1C(=O)OCC(CC)CCCC` (configuration not stated), the call in [10] was inactive.
In the case of `C=CCC1=C(C)[C@@H](OC(=O)[C@@H]2[C@@H](C=C(C)C)C2(C)C)CC1=O`, the values for the AC50 in assay [1] and in assay [10] were 19.9 µM (active) and 25 µM (active), respectively.
On to `Cc1ccc(-c2c(Cl)nc(C#N)n2S(=O)(=O)N(C)C)cc1`, for which the call in [15] was inactive.
As for `CCCCOC(=O)c1ccccc1C(=O)OCCCC`, the result in [16] was inactive.
On to `COc1ccc(C(c2ccc(OC)cc2)C(Cl)(Cl)Cl)cc1`, for which the call in assay [17], in [13], in assay [15], in assay [5], in [16] and in assay [3] was inactive.
With `CO/C=C(/C(=O)OC)c1ccccc1Oc1cc(Oc2ccccc2C#N)ncn1`, the half-maximal activity concentration (AC50) was 7.95 µM (active) in [5]; 13.9 µM (active) and 15.7 µM (active) in [10]. Besides, the compound was called inactive in assay [5], in assay [1], in assay [3], in assay [8] and in assay [7].
In the case of `COP(=S)(OC)Oc1nc(Cl)c(Cl)cc1Cl`, in [17], the result was inactive.
Regarding `OC(c1ccc(Cl)cc1)(c1cncnc1)c1ccccc1Cl` (configuration not stated), the AC50 in assay [5] was 12.5 µM (active).
